We go through nine compounds from ChEMBL document CHEMBL3988442, “University of Dundee, Small-Polar-MMV Screening Library” (2021).

For part of these data: Potency and affinity values are given separately.

What all share (design): scale not given: direction of the effect not stated beside the values
Experiment [1] deals with Protein translocase subunit SecA (Escherichia coli (strain K12)) (UniProt P10408). As to the kind of experiment: Assay to Identify E. coli SecA ATPase Inhibitors. Format: functional. The note with it: 30 µM.
Chain of Protein translocase subunit SecA (Escherichia coli (strain K12)) (P10408 whole entry): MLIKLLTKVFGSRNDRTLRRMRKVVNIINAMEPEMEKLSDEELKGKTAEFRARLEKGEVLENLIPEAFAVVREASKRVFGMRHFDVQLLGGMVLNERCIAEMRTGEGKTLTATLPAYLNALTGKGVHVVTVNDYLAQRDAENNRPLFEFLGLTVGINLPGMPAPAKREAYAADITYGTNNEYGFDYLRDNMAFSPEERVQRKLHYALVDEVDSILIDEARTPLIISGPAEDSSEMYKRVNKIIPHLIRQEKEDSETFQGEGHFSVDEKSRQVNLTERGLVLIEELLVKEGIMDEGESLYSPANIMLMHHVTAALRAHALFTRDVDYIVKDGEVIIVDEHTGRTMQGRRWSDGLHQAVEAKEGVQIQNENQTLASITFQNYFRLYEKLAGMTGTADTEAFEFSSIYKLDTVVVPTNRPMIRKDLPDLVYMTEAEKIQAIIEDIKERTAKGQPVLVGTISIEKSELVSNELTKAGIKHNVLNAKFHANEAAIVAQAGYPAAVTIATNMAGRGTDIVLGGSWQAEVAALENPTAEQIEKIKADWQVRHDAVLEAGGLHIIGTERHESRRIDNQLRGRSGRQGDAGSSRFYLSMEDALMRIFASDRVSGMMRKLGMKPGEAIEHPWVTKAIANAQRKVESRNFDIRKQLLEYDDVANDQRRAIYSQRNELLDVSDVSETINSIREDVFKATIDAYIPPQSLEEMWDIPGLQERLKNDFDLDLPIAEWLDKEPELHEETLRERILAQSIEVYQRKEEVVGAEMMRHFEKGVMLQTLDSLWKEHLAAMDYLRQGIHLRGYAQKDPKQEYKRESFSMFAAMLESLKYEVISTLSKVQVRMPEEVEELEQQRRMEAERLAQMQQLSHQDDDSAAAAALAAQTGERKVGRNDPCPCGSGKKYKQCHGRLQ
Experiment [2] has as its target T1, Ubiquitin-activating enzyme e1, putative (Leishmania donovani (strain BPK282A1)) (UniProt E9BSI1).
T1 sequence (whole entry): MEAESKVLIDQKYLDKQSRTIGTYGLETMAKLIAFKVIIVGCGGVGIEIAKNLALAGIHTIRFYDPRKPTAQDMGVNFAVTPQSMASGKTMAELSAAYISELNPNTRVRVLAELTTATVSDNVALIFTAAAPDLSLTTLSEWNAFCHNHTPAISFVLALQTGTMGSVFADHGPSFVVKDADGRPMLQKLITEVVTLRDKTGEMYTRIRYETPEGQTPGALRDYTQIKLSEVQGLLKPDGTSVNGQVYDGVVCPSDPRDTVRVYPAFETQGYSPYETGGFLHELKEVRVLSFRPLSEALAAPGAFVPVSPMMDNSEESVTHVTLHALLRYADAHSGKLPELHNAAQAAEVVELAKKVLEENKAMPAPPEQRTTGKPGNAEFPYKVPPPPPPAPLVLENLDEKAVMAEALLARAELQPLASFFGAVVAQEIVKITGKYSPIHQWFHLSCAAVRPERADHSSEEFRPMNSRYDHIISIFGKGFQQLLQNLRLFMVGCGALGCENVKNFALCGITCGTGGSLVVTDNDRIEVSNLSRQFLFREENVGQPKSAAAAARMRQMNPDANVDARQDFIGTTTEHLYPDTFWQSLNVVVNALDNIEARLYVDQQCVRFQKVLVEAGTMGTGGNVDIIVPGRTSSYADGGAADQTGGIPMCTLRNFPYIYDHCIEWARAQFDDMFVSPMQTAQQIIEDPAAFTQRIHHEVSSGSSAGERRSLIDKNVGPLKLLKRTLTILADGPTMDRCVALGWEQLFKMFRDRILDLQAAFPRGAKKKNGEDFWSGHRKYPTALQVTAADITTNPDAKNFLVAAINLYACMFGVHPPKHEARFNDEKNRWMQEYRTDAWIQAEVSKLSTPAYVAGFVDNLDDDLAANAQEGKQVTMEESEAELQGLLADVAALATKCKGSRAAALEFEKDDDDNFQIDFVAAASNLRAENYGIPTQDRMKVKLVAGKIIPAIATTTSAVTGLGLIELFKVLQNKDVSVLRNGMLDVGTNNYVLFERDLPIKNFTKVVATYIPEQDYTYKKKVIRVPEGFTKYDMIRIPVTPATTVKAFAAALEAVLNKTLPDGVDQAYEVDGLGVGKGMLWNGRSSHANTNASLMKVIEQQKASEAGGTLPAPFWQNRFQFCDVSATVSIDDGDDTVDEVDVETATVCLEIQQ
Description: Leishmania donovani Ubiquitin Activating Enzyme (LdE1). As to conditions: 30 µM. Format: functional.

For experiment [3], the target named is AMP-activated protein kinase, AMPK (Homo sapiens) (UniProt P54646+O43741+P54619+Q9UGJ0+Q9Y478+Q13131+Q9UGI9). Description: AMP-dependent Kinase enzyme assay. An in vitro enzyme assay that detects ADP turnover that is directly proportional to AMPK activity. This uses naive AMPK that is activated during the assay with MK-8722. Format: functional. The note with it: 30 µM.

Experiment [4] concerns the target Sialic acid-binding Ig-like lectin 9 (Homo sapiens) (UniProt Q9Y336). As to the kind of experiment: Hs-Siglec9 ALPHAscreen SOP 20170721. The note with it: 10 µM. For orientation: Alpha assays give light when donor and acceptor beads are brought close together.
The subject of a further experiment is Trypanosoma cruzi. As to the kind of experiment: Trypanosoma cruzi phosphomannomutase and mannose-1-phosphate guanylyltransferase assay. Format: functional. The note with it: 10 µM.
Experiment [5] addresses T2, Arginase-2, mitochondrial (Homo sapiens) (UniProt P78540).
T2 sequence (whole entry): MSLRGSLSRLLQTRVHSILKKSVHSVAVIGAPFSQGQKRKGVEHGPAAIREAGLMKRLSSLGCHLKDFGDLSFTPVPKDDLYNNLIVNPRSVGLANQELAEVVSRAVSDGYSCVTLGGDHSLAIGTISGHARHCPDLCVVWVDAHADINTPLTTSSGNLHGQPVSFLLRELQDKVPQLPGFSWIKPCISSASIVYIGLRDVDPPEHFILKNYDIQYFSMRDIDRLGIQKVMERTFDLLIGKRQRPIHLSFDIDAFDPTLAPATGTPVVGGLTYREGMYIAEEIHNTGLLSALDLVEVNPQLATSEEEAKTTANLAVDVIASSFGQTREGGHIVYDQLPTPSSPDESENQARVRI
Description: in vitro enzyme assay to detect the production of urea directly proportional to the activity of Arginase II. Note: in the data most compounds retested in dose-response had high values. Format: functional. As to conditions: 33.3 µM.

Experiment [6] has as its target T3, Proteasome subunit beta (Trypanosoma cruzi) (UniProt O96673).
T3 sequence (whole entry): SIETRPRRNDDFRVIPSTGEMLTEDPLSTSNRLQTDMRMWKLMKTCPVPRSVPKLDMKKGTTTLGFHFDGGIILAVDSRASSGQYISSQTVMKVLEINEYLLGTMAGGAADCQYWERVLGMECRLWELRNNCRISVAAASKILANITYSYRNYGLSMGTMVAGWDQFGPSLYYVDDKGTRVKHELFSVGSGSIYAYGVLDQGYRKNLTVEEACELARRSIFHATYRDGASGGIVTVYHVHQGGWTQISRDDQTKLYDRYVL
Description: Trypanosoma cruzi proteasome chymotrypsin-like activity (TcProtChymo) assay. Note: in the data most compounds retested in dose-response had high values. Format: functional. As to conditions: 9.37 µM.

For the next experiment, the species on record is Homo sapiens. Description: To identify inhibition of the IFN signalling (Jak-Stat) pathway via expression of an eGFP reporter gene under the control of an IFN-stimulated response element (ISRE) containing MxA promoter. Format: functional. The note with it: 30 µM.
The target of experiment [7] is T4, Tyrosyl-tRNA synthetase, putative (Trypanosoma cruzi (strain CL Brener)) (UniProt Q4DSP6).
T4 sequence (whole entry): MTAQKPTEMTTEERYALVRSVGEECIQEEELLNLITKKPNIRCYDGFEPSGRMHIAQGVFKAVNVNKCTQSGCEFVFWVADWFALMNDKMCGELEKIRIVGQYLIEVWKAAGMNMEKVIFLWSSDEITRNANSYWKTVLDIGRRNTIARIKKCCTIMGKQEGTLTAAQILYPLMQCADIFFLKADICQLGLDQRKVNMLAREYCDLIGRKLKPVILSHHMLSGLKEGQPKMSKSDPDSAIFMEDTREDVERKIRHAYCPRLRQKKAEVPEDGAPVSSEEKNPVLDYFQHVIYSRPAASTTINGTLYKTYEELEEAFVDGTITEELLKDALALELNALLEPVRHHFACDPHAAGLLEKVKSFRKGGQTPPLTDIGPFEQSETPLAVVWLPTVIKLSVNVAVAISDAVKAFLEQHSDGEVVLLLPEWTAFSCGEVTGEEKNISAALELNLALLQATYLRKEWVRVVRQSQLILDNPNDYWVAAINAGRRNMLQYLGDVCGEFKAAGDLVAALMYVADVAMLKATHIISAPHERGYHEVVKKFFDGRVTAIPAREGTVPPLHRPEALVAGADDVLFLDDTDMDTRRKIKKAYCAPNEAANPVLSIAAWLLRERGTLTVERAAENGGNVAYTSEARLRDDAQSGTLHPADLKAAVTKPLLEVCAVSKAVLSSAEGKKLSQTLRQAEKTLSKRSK
As to the kind of experiment: Trypanosoma cruzi tyrosyl tRNA synthetase (TcYRS) _High Tyrosine SOP. Note: in the data most compounds retested in dose-response had high values. Format: functional. As to conditions: 30 µM.

The target in experiment [8] is T4, Tyrosyl-tRNA synthetase, putative (Trypanosoma cruzi (strain CL Brener)). As to the kind of experiment: Trypanosoma cruzi tyrosyl tRNA synthetase (TcYRS) SOP. Format: functional. As to conditions: 30 µM.
Experiment [9] concerns the target Chromo domain-containing protein 1 (Saccharomyces cerevisiae (strain ATCC 204508 / S288c) (Baker's yeast)) (UniProt P32657). As to the kind of experiment: ScCHD-1 Enzyme Inhibition Assay. Note: in the data most compounds retested in dose-response had high values. Format: functional. The note with it: 30 µM.

Chain of Sialic acid-binding Ig-like lectin 9 (Homo sapiens) (Q9Y336 whole entry): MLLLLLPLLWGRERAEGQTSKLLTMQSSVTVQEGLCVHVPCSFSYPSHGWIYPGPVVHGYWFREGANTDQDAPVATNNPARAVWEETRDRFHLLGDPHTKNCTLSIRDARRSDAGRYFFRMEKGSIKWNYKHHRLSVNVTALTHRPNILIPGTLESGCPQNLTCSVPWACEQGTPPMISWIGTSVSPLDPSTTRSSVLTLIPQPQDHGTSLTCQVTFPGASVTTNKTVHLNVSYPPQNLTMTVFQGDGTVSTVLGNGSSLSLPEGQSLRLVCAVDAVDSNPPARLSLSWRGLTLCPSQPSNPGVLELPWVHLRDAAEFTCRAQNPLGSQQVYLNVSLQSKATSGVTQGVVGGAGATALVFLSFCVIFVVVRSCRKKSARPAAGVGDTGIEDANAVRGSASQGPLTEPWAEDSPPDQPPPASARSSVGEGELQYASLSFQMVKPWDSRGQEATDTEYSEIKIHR
Chain of Chromo domain-containing protein 1 (Saccharomyces cerevisiae (strain ATCC 204508 / S288c) (Baker's yeast)) (P32657 whole entry, the tested form may be a part): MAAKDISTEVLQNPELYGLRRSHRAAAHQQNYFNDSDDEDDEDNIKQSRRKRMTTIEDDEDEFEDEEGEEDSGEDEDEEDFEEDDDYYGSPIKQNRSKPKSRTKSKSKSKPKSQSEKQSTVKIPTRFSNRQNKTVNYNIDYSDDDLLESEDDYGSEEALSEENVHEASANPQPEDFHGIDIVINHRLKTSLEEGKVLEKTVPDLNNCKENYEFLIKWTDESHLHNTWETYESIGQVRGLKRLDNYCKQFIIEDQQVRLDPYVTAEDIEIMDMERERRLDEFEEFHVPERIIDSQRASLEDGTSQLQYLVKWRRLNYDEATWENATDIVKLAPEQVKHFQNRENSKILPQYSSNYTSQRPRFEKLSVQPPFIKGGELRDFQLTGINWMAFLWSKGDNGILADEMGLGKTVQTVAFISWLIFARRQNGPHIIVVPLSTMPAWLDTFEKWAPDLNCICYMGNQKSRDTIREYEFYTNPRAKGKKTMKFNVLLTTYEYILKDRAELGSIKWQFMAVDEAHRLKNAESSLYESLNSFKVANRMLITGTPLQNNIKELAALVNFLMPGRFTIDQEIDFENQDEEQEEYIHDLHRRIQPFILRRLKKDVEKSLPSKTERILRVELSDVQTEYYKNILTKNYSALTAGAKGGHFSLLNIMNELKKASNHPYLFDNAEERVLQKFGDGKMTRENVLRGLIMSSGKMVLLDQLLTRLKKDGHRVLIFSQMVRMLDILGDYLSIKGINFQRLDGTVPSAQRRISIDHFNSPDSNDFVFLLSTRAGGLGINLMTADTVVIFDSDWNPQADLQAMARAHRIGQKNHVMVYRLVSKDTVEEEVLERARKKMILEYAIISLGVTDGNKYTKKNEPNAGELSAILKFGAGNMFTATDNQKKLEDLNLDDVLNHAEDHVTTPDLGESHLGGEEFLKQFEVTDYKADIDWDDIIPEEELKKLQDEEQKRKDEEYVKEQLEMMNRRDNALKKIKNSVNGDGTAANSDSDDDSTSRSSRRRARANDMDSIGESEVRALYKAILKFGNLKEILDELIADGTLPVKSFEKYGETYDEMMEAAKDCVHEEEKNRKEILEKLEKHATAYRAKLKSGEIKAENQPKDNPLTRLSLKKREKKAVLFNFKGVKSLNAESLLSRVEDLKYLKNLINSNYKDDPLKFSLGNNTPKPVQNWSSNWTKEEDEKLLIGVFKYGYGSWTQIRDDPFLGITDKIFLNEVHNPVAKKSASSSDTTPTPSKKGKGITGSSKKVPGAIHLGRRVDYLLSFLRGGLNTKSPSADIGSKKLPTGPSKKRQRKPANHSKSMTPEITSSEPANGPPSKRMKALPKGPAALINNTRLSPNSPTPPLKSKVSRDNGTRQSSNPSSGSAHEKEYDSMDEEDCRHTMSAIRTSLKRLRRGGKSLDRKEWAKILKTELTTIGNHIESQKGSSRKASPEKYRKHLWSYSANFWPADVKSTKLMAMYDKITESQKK

Turning to `O=S(=O)(C1CC1)N1CCOCC2(CCN(c3ccccn3)C2)C1` (centres undefined), the Percent Effect is -6.13% in experiment [1]; 1.33% in experiment [2]; 15.1% in experiment [3]; -7.58% in [4]; -5.7% in the experiment with Trypanosoma cruzi; -6.51% in experiment [5]. Moreover, the Percent Effect in experiment [6] was 7.21%; in the experiment filed under Homo sapiens it was 3.01%; in experiment [7] it was -6.35%; in experiment [8], -5.13%; in experiment [9], -5.08%.

With `COc1ccc(C2=CCN(C(=O)C3CCCN(C(N)=O)C3)CC2)cc1` (centres undefined), the Percent Effect is -3.88% in [1]; 7.89% in experiment [2]; 4.4% in [3]; -4.74% in experiment [4]; 7.75% in the experiment on Trypanosoma cruzi; -2.52% in experiment [5]. In addition, the Percent Effect in experiment [6] is 12.9%; in the experiment filed under Homo sapiens, 2.88%; in experiment [7], 6.4%; in experiment [8], 18.5%; in experiment [9], -7.24%.

In the case of `CCCc1cc(C(=O)N2CCCC(n3ccnc3C)C2)[nH]n1` (centres undefined), the Percent Effect in experiment [1] was -3.55%; in experiment [2] it was 5.06%; in experiment [3] it was -3.54%; in experiment [4], 9.52%; in the experiment on Trypanosoma cruzi, 3.87%; in experiment [5] it was 3.04%. Also, the Percent Effect was -7.94% in [6]; 15.5% in the experiment filed under Homo sapiens; 3.45% in experiment [7]; 11.4% in experiment [8]; -1.51% in [9].

`COCC1c2c(cnn2CC2CC2)CCN1Cc1ccc(OC)cc1` (centres undefined): the Percent Effect in [1] is 0.566%; in experiment [2], -5.33%; in [3], -0.782%; in experiment [4], 3.28%; in the experiment with Trypanosoma cruzi, -0.772%; in experiment [5], -53.2%. The Percent Effect was 9.23% in experiment [6]; 91.4% in the experiment filed under Homo sapiens; -4.17% in experiment [7]; 2.5% in experiment [8]; -3.58% in experiment [9].

As for `Cc1cnn(CC2CN(CC(=O)Nc3nnc(C)s3)CCO2)c1` (centres undefined), the Percent Effect in experiment [1] is -5.89%; in experiment [2], 13.2%; in experiment [3] it was 0.773%; in [4], 3.55%; with Trypanosoma cruzi, 7.71%; in [5], -0.766%. Moreover, the Percent Effect was 6.01% in [6]; -6.29% in the experiment listed under Homo sapiens; 3.43% in [7]; 12.2% in experiment [8]; -12.5% in experiment [9].

As to `O=C(NCc1ccoc1)Nc1ccc(CN2CCOC2=O)cc1`, the Percent Effect in experiment [1] is -4.58%; in [2] it was 1.39%; in experiment [3], 6.74%; in experiment [4] it was -4.22%; with Trypanosoma cruzi it was -6.12%; in experiment [5], 0%. In addition, the Percent Effect in experiment [6] is 15.1%; in the experiment listed under Homo sapiens it was 24.8%; in [7] it was 0%; in experiment [8] it was -5.13%; in experiment [9] it was -2.04%.

For the compound `CCc1nc(C)c(C(=O)N2C[C@H]3CC[C@@H]2CN(S(=O)(=O)N(C)C)C3)s1`, the Percent Effect in experiment [1] is -5.92%; in experiment [2], 2.67%; in experiment [3], -0.605%; in experiment [4] it was -2.09%; in the experiment with Trypanosoma cruzi it was -8.28%; in experiment [5], -2.08%. Moreover, the Percent Effect in experiment [6] is 15.9%; in the experiment filed under Homo sapiens, 21.2%; in experiment [7], -0.546%; in [8], 3.7%; in [9], -4.98%.

As for `O=C(NC1(c2nnn(CCO)n2)CCCC1)c1ccccc1`, the Percent Effect is -3.12% in [1]; 8% in experiment [2]; -5.64% in [3]; 17.4% in experiment [4]; 3.41% in the experiment with Trypanosoma cruzi; 17.7% in experiment [5]. Also, the Percent Effect in experiment [6] was 1.57%; in the experiment listed under Homo sapiens it was -6.59%; in experiment [7], 6.01%; in experiment [8] it was 16.1%; in experiment [9], -4.4%.

For the compound `COc1cccc(CNC(CN2CCN(C)CC2)c2ccccc2)c1` (centres undefined), the Percent Effect is -5.66% in experiment [1]; 5.41% in experiment [2]; -4.3% in experiment [3]; -1.53% in [4]; -6.75% with Trypanosoma cruzi; 1.74% in experiment [5]. Further, the Percent Effect is 9.19% in [6]; 11.2% in the experiment listed under Homo sapiens; 1.07% in experiment [7]; 3.7% in experiment [8]; -3.35% in experiment [9].
